“And” between values parts separate entries of the source, which are not always exact repeats. Equal entries are not always repeated. Hit rate of the full screen: of about 4,400 compounds, about 390 (8.9%) showed an effect of 50% or more. The list comes from a sample in which strong results are over-represented; it also holds similar structures and randomly drawn compounds.
test system: Trypanosoma brucei; test: DNDI: Inhibition of Human African Trypanosomiasis, SBRI 427, in vitro at 2 ug.mL-1; assay type: functional

Row | SMILES | % inhibition
1 | Cc1cccc(Oc2ncccc2/C(=N/O)N2CCOCC2)c1C | 10%
2 | Brc1ccccc1-c1nc(CNC2CCCCCC2)co1 | -20%
3 | c1ccc2c(-c3nc(CN4CCC5(CC4)OCCO5)co3)cccc2c1 | 1%
4 | CCN(Cc1ccncc1)Cc1coc(-c2cccc3ccccc23)n1 | 27%
5 | COc1ccccc1CN/C(=N\O)c1cccnc1Oc1cccc2ccccc12 | 0%
6 | CC(NCc1coc(-c2ccccc2Br)n1)c1cccc2ccccc12 (configuration not stated) | 9% and -3%
7 | CC(C)COc1ncccc1/C(=N/O)NC1CCC(C)CC1 (configuration not stated) | 83%
8 | CCc1ccc(Oc2ncccc2/C(=N/O)NCc2ccccc2OC)cc1 | 99%
9 | CCOc1ccc(-c2nc(CNC(CC)COC)co2)cc1 (configuration not stated) | 21%
10 | COc1ccc(Oc2ncccc2/C(=N/O)n2ccnc2C)cc1 | -2%
11 | O/N=C(/c1cccnc1Oc1ccc(F)c(Cl)c1)N1CCN(c2ccc(F)cc2)CC1 | -10%
12 | C=CCN1CCN(/C(=N\O)c2ccc(C)nc2Oc2ccc(C)cc2)CC1 | 30%
13 | CC1CC(C)CN(Cc2coc(-c3cccs3)n2)C1 (configuration not stated) | 2%
14 | CCC(C)(C)N/C(=N\O)c1ccc(C)nc1Oc1cccc(C)c1 | 19%
15 | COc1ccc(Oc2nc(C)ccc2/C(=N/O)NC2CCC(C)CC2)cc1 (configuration not stated) | 47%
16 | CN(/C(=N\O)c1cccnc1Oc1ccc(-n2cncn2)cc1)C1CCCCC1 | 14%
17 | C1=C(CCNCc2coc(-c3cccs3)n2)CCCC1 | -10%
18 | c1ccc2c(-c3nc(CNCCN4CCOCC4)co3)cccc2c1 | 7%
19 | COCCN/C(=N\O)c1cccnc1Oc1ccc(C)c2c1CCC2 | 80%
20 | CC(C)(C)c1ccc(CNCc2coc(-c3ccc(O)cc3)n2)cc1 | 36%
21 | Clc1ccccc1-c1nc(CN2CC=CCC2)co1 | 14%
22 | CCOc1ccc(Oc2nc(C)ccc2/C(=N/O)NCc2ccco2)cc1 | 6%
23 | N/C(=N\O)c1cccnc1OCC1CCCCC1 | 13%

Row | SMILES | % inhibition
24 | Cc1ccc(Oc2cc(/C(=N/O)N3CCCCCC3)ccn2)c(C)c1 | 98%
25 | COc1ccc(Oc2nc(C)ccc2/C(=N/O)NCc2cc(F)cc(F)c2)cc1 | -8%
26 | COc1ccc(-c2nc(CNCc3ccc(C(F)(F)F)cc3)co2)cc1 | 2%
27 | CCOc1ccccc1N(Cc1ccccc1)Cc1coc(-c2ccc(O)cc2)n1 | -16%
28 | COc1ccc(CNCc2coc(-c3ccc(C(C)(C)C)cc3)n2)c(OC)c1 | 69%
29 | Fc1ccc(N2CCN(Cc3coc(-c4ccccc4Br)n3)CC2)cc1 | -6%
30 | Cc1ccc(C)c(N2CCN(Cc3coc(-c4ccc(O)cc4)n3)CC2)c1 | 9%
31 | CC(NCc1coc(-c2cccc3ccccc23)n1)C1CCCCC1 (configuration not stated) | 87% and 90%
32 | C=CCc1ccc(Oc2nc(C)ccc2/C(=N/O)NCC2CC2)c(OC)c1 | 44%
33 | CCc1nc(C)cn1Cc1coc(-c2cccc(OC)c2)n1 | -9%
34 | CCOc1ccc(-c2nc(CN3CCN(C(=O)c4ccco4)CC3)co2)cc1 | 0%
35 | Cc1ccc(/C(=N/O)NC2CCc3ccccc32)c(Oc2ccc(F)c(Cl)c2)n1 (configuration not stated) | -22%
36 | CN(Cc1coc(-c2ccccc2Cl)n1)CC1OCCO1 | 8%
37 | O/N=C(\NC1CCC1)c1ccc(Oc2ccc3ccccc3c2)nc1 | 96%
38 | COc1ccc(CN/C(=N\O)c2ccnc(Oc3cccc(C(C)C)c3)c2)cc1 | -1%
39 | COc1ccc(N(C)Cc2coc(-c3ccc(C(F)(F)F)cc3)n2)cc1 | 2%
40 | COc1ccc(-c2nc(CN3C(C)C=CC3C)co2)cc1 (configuration not stated) | 1%
41 | Cc1ccc([C@@H](C)NCc2coc(-c3ccc(O)cc3)n2)cc1 | 46%
42 | CSc1ccc(Oc2ccc(/C(=N/O)NCc3ccccc3C)cn2)cc1 | -7%
43 | CSc1ccc(Oc2nc(C)ccc2/C(=N/O)N2C(C)C=CC2C)cc1 (configuration not stated) | -5%
44 | Cc1ccc(Oc2ncccc2/C(=N/O)NCc2ccccc2)cc1 | 12%
45 | CC(C)C(C)NCc1coc(-c2cccc(F)c2)n1 (configuration not stated) | 8% and 16%
46 | CC1CCC(N/C(=N\O)c2cccnc2OCC(C)(C)C)CC1 (configuration not stated) | 5%

Row | SMILES | % inhibition
47 | COc1ccc(-c2nc(CNCc3cccc(OC)c3)co2)cc1 | -15%
48 | O/N=C(\NC1CCCCC1)c1ccc(Oc2ccc(Cl)cc2)nc1 | 93%
49 | FC(F)(F)c1cccc(N2CCN(Cc3coc(-c4cccc5ccccc45)n3)CC2)c1 | 6%
50 | CCC(CC)N/C(=N\O)c1cccnc1Oc1c(F)cccc1F | 99%
51 | Cc1cc(N)nn1Cc1coc(-c2ccc(F)cc2)n1 | 12%
52 | O/N=C(\NCc1cc(F)ccc1F)c1ccc(Oc2ccc(Cl)cc2)nc1 | -8%
53 | Fc1ccccc1-c1nc(CNCC(F)(F)C(F)(F)F)co1 | 21%
54 | CC(C)(C)CN/C(=N\O)c1ccnc(Oc2cc(Cl)ccc2Cl)c1 | 56%
55 | CC1CN(Cc2coc(-c3ccc(C(F)(F)F)cc3)n2)CC(C)O1 (configuration not stated) | 12%
56 | CCOc1ccccc1CN/C(=N\O)c1cccnc1Oc1ccc(CC)cc1 | 99%
57 | Cc1cccc(Oc2nc(C)ccc2/C(=N/O)N2CCSCC2)c1 | 1%
58 | Cc1ccc(/C(=N/O)NCc2ccccc2F)c(Oc2cc(Cl)ccc2Cl)n1 | 81%
59 | CC(C)(C)c1ccc(CNCc2coc(-c3cccc4ccccc34)n2)cc1 | -1%
60 | CN(Cc1coc(-c2cccc(F)c2)n1)Cc1cccc2ccccc12 | -3%
61 | CCOc1ccccc1-c1nc(CN2CCN(c3cc(C)nc4ccccc34)CC2)co1 | 14%
62 | Cc1cc(C)cc(Oc2ccc(/C(N)=N/O)cn2)c1 | 11%
63 | FC(F)(F)c1ccc(-c2nc(CNc3ccc(Oc4ccccc4)cc3)co2)cc1 | 4%
64 | Cc1cccc(Oc2nc(C)ccc2/C(=N/O)NCC(C)C)c1 | 94%
65 | CC(C)c1ccccc1Oc1ncccc1/C(N)=N/O | 7%
66 | Cc1ccc(C(C)C)c(Oc2cc(/C(=N/O)NCC3CCCCC3)ccn2)c1 | 27%
67 | Brc1ccccc1-c1nc(CNC[C@@H]2CCCO2)co1 | -9%
